# Laboratory results as given in the supplement of paper PMC11634586.
# Where a name gives a salt, the structure may show the parent alone. A number with no mark means an inactive call.
# Test system: NCI-H1688
# Assay: inhibition of cell viability relative to untreated control (fraction); higher = stronger growth inhibition, active = 0.5 or more
# Conditions: 30 µM; 24 h
# In short: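 NCI-H1688 small cell lung cancer cells were plated in 96-well plates at 3 × 10^3 cells/well, and 24 h later they were exposed to a natural compound library (TargetMol) at 30 µM for 24 h at 37°C with 5% CO2. Viability was measured in triplicate using Cell Counting Kit-8, read as absorbance at 450 nm. Inhibition of cell viability is given as a fraction, calculated from viability normalised to untreated cells.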
row,SMILES,inhibition of cell viability
1,CC1=CC(=O)CC(C)(C)C1=O [Ketoisophorone],-0.175
2,CC(C)=CCCC(C)CCO (stereo not drawn) [Citronellol],0.283
3,O=c1c(O)c(-c2ccccc2)oc2ccccc12 [3-Hydroxyflavone],0.587 (active)
4,CC[C@H](C)C(=O)O[C@H]1CCC=C2C=C[C@H](C)[C@H](CC[C@@H]3C[C@@H](O)CC(=O)O3)[C@H]21 [Mevastatin],0.86 (active)
5,O=C(O[C@@H]1Cc2c(O)cc(O)cc2O[C@@H]1c1cc(O)c(O)c(O)c1)c1cc(O)c(O)c(O)c1 [(-)-Epigallocatechin Gallate],0.0795
6,NC(=O)c1cccnc1 [Nicotinamide],0.0846
7,COc1ccc(C[C@H]2COC(=O)[C@@H]2Cc2ccc(O[C@@H]3O[C@H](CO)[C@@H](O)[C@H](O)[C@H]3O)c(OC)c2)cc1OC [Arctiin],0.0918
8,Oc1cc(O)c2c(c1)O[C@H](c1ccc(O)c(O)c1)[C@@H](O)C2 [(+)-Catechin Hydrate],0.159
9,C=C[C@H]1CN2CC[C@H]1C[C@@H]2[C@@H](O)c1ccnc2ccc(OC)cc12 [Quinidine hydrochloride],-0.217
10,C[N+](C)(C)CC(O)CC(=O)[O-] (stereo not drawn) [L(-)-Carnitine],0.123
11,C/C=C\c1ccc(OC)cc1 [cis-Anethol],-0.182
12,C[C@@H]1O[C@@H](OC[C@H]2O[C@@H](Oc3c(-c4ccc(O)c(O)c4)oc4cc(O)cc(O)c4c3=O)[C@H](O)[C@@H](O)[C@@H]2O)[C@H](O)[C@H](O)[C@H]1O [Rutin],0.272
13,CC12CCC(CC1)C(C)(C)O2 [Eucalyptol],-0.192
14,C[C@]12CC[C@@H]3c4ccc(O)cc4CC[C@H]3[C@@H]1CC[C@@H]2O [Estradiol],0.296
15,COC(=O)C1=CO[C@@H](O[C@@H]2O[C@H](CO)[C@@H](O)[C@H](O)[C@H]2O)[C@@H]2[C@@H](C)[C@@H](O)C[C@H]12 [Loganin],0.0696
16,COc1ccc([C@@H]2CC(=O)c3c(O)cc(O[C@@H]4O[C@H](CO[C@@H]5O[C@@H](C)[C@H](O)[C@@H](O)[C@H]5O)[C@@H](O)[C@H](O)[C@H]4O)cc3O2)cc1O [Hesperidin],0.0198
17,CC1OC(OC2C(OC3CCC4(C)C(CCC5(C)C4CC=C4C6CC(C)(C)CCC6(C(=O)OC6OC(COC7OC(CO)C(O)C(O)C7O)C(O)C(O)C6O)CCC45C)C3(C)CO)OCC(O)C2O)C(O)C(O)C1O (stereo not drawn) [Dipsacoside B],0.235
18,CCCCCCCCCC[C@H](C(=O)O)[C@]1(C(=O)O)CCC(=O)O1 [Spiculisporic Acid],0.104
19,O=C(O)c1cc(O)c(O)c(O)c1 [Gallic acid],0.44
20,COc1cc(C2Oc3cc([C@H]4Oc5cc(O)cc(O)c5C(=O)[C@@H]4O)ccc3OC2CO)ccc1O (stereo partly drawn) [Silibinin],0.0271
21,CC[C@@H]1C(=O)OC[C@@H]1Cc1cncn1C [(+)-Pilocarpine hydrochloride],0.197
22,O=c1cc(-c2ccc(O)c(O)c2)oc2cc(O)cc(O)c12 [Luteolin],0.794 (active)
23,NC[C@H]1O[C@H](O[C@H]2[C@H](O)[C@@H](O[C@H]3O[C@H](CO)[C@@H](O)[C@H](N)[C@H]3O)[C@H](N)C[C@@H]2N)[C@H](O)[C@@H](O)[C@@H]1O [Kanamycin sulfate],0.154
24,CCCCCC=CCC=CCCCCCCCC(=O)OC(COC(=O)CCCCCCCCCCCCCCC)COP(=O)([O-])OCC[N+](C)(C)C [L-α-Phosphatidylcholine],0.136
25,C[C@]12CCC(=O)C=C1CC[C@@H]1[C@@H]2CC[C@@]2(C)[C@H]1CC[C@]2(O)C(=O)CO [Cortodoxone],-0.112
26,CC(C)=CC[C@@H](O)C1=CC(=O)c2c(O)ccc(O)c2C1=O [Shikonin],0.956 (active)
27,O=C(CCc1ccc(O)cc1)c1c(O)cc(O)cc1O [Phloretin],-0.0149
28,COC(=O)C1=CO[C@@H](O[C@@H]2O[C@H](CO)[C@@H](O)[C@H](O)[C@H]2O)[C@@H]2C(CO)=CC[C@H]12 [Geniposide],0.00243
